Source: PubChem BioAssay AID1159580 (chemical genetic matrix, 2015)
“And” between values parts separate entries of the source, which are not always exact repeats. Equal entries are not always repeated. Among all 5,500 compounds or so, about 2,000 (36%) were called active. Not shown: some 18% with an inconclusive outcome. Rule as the data show it: active = normalized growth mostly below about 0.91 (no sharp cut-off); inconclusive = no clear call, values can overlap the other calls; inactive = mostly above about 0.92. This is one part of the list.

Assay: chemical genetic growth profiling, strain panel (AID 1159580);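 also: tested at 20 µM; growth read once vehicle control cultures reached saturation at 30 °C; 1 = growth at the plate median or of vehicle wells; lower values mean less growth of the strain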
Details: growth OD

Measured: normalized growth

Nc1ccncc1
inactive: S. cerevisiae deletion strains, locus YJR075W, strain HOC1, active compounds read low 1.03 and 1 | S. cerevisiae deletion strains, locus YKL009W, strain mrt4, active compounds read low 1.03 | S. cerevisiae deletion strains, locus YKL068W, active compounds read low 0.988 | S. cerevisiae deletion strains, locus YKL085W, strain MDH1 (second series), active compounds read low 0.995 | S. cerevisiae deletion strains, locus YKL085W, strain MDH1, active compounds read low 0.995 | S. cerevisiae deletion strains, locus YKL160W, strain elf1, active compounds read low 0.994 | S. cerevisiae deletion strains, locus YKL190W, strain CNB1, active compounds read low 1.01 | S. cerevisiae deletion strains, locus YKR001C, strain vps1, active compounds read low 0.931 | S. cerevisiae deletion strains, locus YKR026C, strain gcn3, active compounds read low 0.984 | S. cerevisiae deletion strains, locus YKR091W, strain srl3, active compounds read low 0.987 | S. cerevisiae deletion strains, locus YLL001W, strain dnm1, active compounds read low 0.981 | S. cerevisiae deletion strains, locus YLL026W, active compounds read low 0.999 | S. cerevisiae deletion strains, locus YLL041C, strain sdh2, active compounds read low 0.989 | S. cerevisiae deletion strains, locus YLR027C, strain aat2, active compounds read low 0.994 | S. cerevisiae deletion strains, locus YLR039C, strain RIC1, active compounds read low 1 | S. cerevisiae deletion strains, locus YLR058C, strain SHM2, active compounds read low 1.02 | S. cerevisiae deletion strains, locus YLR102C, strain apc9, active compounds read low 0.97 | S. cerevisiae deletion strains, locus YLR113W, strain HOG1, active compounds read low 0.958 | S. cerevisiae deletion strains, locus YLR221C, strain rsa3, active compounds read low 1 | S. cerevisiae deletion strains, locus YLR258W, strain gsy2, active compounds read low 0.987 | S. cerevisiae deletion strains, locus YLR262C, strain YPT6 (second series), active compounds read low 0.971 | S. cerevisiae deletion strains, locus YLR262C, strain YPT6, active compounds read low 1.02 | S. cerevisiae deletion strains, locus YLR268W, strain sec22, active compounds read low 0.921 | S. cerevisiae deletion strains, locus YLR320W, strain mms22, active compounds read low 0.993 | S. cerevisiae deletion strains, locus YLR330W, strain CHS5, active compounds read low 1.01 | S. cerevisiae deletion strains, locus YLR342W, strain FKS1 (second series), active compounds read low 1.02 | S. cerevisiae deletion strains, locus YLR342W, strain FKS1, active compounds read low 0.991 | S. cerevisiae deletion strains, locus YLR357W, strain rsc2, active compounds read low 1.01 | S. cerevisiae deletion strains, locus YLR370C, strain arc18, active compounds read low 0.997 | S. cerevisiae deletion strains, locus YLR371W, strain rom2, active compounds read low 0.976 | S. cerevisiae deletion strains, locus YLR384C, strain iki3, active compounds read low 0.994 | S. cerevisiae deletion strains, locus YLR418C, strain cdc73, active compounds read low 0.935 | S. cerevisiae deletion strains, locus YML016C, strain PPZ1, active compounds read low 1.02 | S. cerevisiae deletion strains, locus YML032C, strain rad52, active compounds read low 0.957 | S. cerevisiae deletion strains, locus YML120C, strain ndi1, active compounds read low 0.998 | S. cerevisiae deletion strains, locus YML124C, strain tub3, active compounds read low 0.977 | S. cerevisiae deletion strains, locus YMR058W, strain fet3, active compounds read low 1 | S. cerevisiae deletion strains, locus YMR078C, strain ctf18, active compounds read low 0.958 | S. cerevisiae deletion strains, locus YMR125W, strain sto1, active compounds read low 0.984 | S. cerevisiae deletion strains, locus YMR129W, active compounds read low 0.993 | S. cerevisiae deletion strains, locus YMR205C, strain PFK2, active compounds read low 0.999 | S. cerevisiae deletion strains, locus YMR223W, strain ubp8, active compounds read low 0.977 | S. cerevisiae deletion strains, locus YMR231W, strain pep5, active compounds read low 0.995 | S. cerevisiae deletion strains, locus YMR263W, strain SAP30, active compounds read low 1.02 and 1.01 | S. cerevisiae deletion strains, locus YMR307W, strain GAS1, active compounds read low 1.01 | S. cerevisiae deletion strains, locus YNL067W, strain RPL9B, active compounds read low 1.01 | S. cerevisiae deletion strains, locus YNL071W, strain lat1, active compounds read low 0.995 | S. cerevisiae deletion strains, locus YNL128W, strain TEP1, active compounds read low 1.02 | S. cerevisiae deletion strains, locus YNL153C, strain GIM3, active compounds read low 1.01 and 1 | S. cerevisiae deletion strains, locus YNL175C, strain NOP13, active compounds read low 1 | S. cerevisiae deletion strains, locus YNL183C, strain NPR1, active compounds read low 0.912 | S. cerevisiae deletion strains, locus YNL197C, strain WHI3, active compounds read low 1.01 | S. cerevisiae deletion strains, locus YNL209W, strain ssb2, active compounds read low 0.993 | S. cerevisiae deletion strains, locus YNL224C, strain SQS1, active compounds read low 0.998 | S. cerevisiae deletion strains, locus YNL233W, strain BNI4, active compounds read low 1 | S. cerevisiae deletion strains, locus YNL248C, strain rpa49, active compounds read low 0.993 | S. cerevisiae deletion strains, locus YNL250W, strain rad50, active compounds read low 0.978 | S. cerevisiae deletion strains, locus YNL271C, strain bni1, active compounds read low 0.942 | S. cerevisiae deletion strains, locus YNL298W, strain CLA4, active compounds read low 0.966 | S. cerevisiae deletion strains, locus YNL307C, strain MCK1, active compounds read low 0.947 | S. cerevisiae deletion strains, locus YNL322C, strain KRE1 (second series), active compounds read low 0.99 | S. cerevisiae deletion strains, locus YNL322C, strain KRE1, active compounds read low 1.01 and 1.02 | S. cerevisiae deletion strains, locus YNR049C, strain mso1, active compounds read low 0.99 | S. cerevisiae deletion strains, locus YNR052C, strain pop2, active compounds read low 0.974 | S. cerevisiae deletion strains, locus YOL006C, strain TOP1, active compounds read low 0.996 | S. cerevisiae deletion strains, locus YOL012C, strain htz1 1.65 | S. cerevisiae deletion strains, locus YOL147C, strain pex11, active compounds read low 0.956 | S. cerevisiae deletion strains, locus YOR001W, strain rrp6, active compounds read low 0.993 | S. cerevisiae deletion strains, locus YOR061W, strain CKA2, active compounds read low 1.02 | S. cerevisiae deletion strains, locus YOR069W, strain VPS5, active compounds read low 1.02 | S. cerevisiae deletion strains, locus YOR070C, strain gyp1, active compounds read low 0.999 | S. cerevisiae deletion strains, locus YOR080W, strain dia2, active compounds read low 0.99 | S. cerevisiae deletion strains, locus YOR083W, strain WHI5 (second series), active compounds read low 0.998 | S. cerevisiae deletion strains, locus YOR083W, strain WHI5, active compounds read low 1 | S. cerevisiae deletion strains, locus YOR106W, strain vam3, active compounds read low 1.01 | S. cerevisiae deletion strains, locus YOR136W, strain idh2, active compounds read low 0.974 | S. cerevisiae deletion strains, locus YOR144C, strain elg1, active compounds read low 0.963 | S. cerevisiae deletion strains, locus YOR184W, strain ser1, active compounds read low 0.904 | S. cerevisiae deletion strains, locus YOR231W, strain MKK1, active compounds read low 0.968 | S. cerevisiae deletion strains, locus YOR265W, strain rbl2, active compounds read low 0.991 | S. cerevisiae deletion strains, locus YOR270C, strain vph1, active compounds read low 0.98 | S. cerevisiae deletion strains, locus YOR290C, strain snf2, active compounds read low 1 | S. cerevisiae deletion strains, locus YOR316C, strain cot1, active compounds read low 0.973 | S. cerevisiae deletion strains, locus YPL051W, strain arl3, active compounds read low 0.988 | S. cerevisiae deletion strains, locus YPL055C, strain LGE1, active compounds read low 1.07 | S. cerevisiae deletion strains, locus YPL078C, strain atp4, active compounds read low 0.995 | S. cerevisiae deletion strains, locus YPL106C, strain sse1, active compounds read low 1 | S. cerevisiae deletion strains, locus YPL240C, strain hsp82, active compounds read low 0.983 | S. cerevisiae deletion strains, locus YPL241C, strain CIN2, active compounds read low 1.01 | S. cerevisiae deletion strains, locus YPL256C, strain CLN2, active compounds read low 0.946 | S. cerevisiae deletion strains, locus YPR119W, strain clb2, active compounds read low 0.947 | S. cerevisiae deletion strains, locus YPR141C, strain kar3, active compounds read low 0.99 | S. cerevisiae deletion strains, locus YPR163C, strain tif3, active compounds read low 0.959 | S. cerevisiae deletion strains, locus YPR167C, strain met16, active compounds read low 0.969 | S. cerevisiae deletion strains, strain wtn01, active compounds read low 0.963 | S. cerevisiae strains, strain wild type, active compounds read low 1.02
